Results filed as inconclusive are left out. Activity calls are given as the source filed them. Unless noted, calls come from the whole dose curve; as a rule, active = well fitted curve in the direction sought with a large enough effect; inconclusive = small, poorly fitted or top-dose-only effect, or another doubt; inactive = no such curve, though single readings can be large; an effect the other way counts as inactive or inconclusive.

Assay [1] has as its target Lysosomal acid glucosylceramidase (Homo sapiens) (UniProt P04062). The experiment in a line: Glucocerebrosidase-p2 (AID 348; in the data active = potency below about 10 µM; note: potency is the fitted concentration of half-maximal effect). The conditions noted are these: purified GBA, blue fluorogenic substrate, 40 min. In a few lines: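 Compounds titrated from 0.6 nM upwards against 0.2 nM enzyme in pH 5.9 citric acid/KH2PO4, taurocholate, tween-20; blue fluorogenic substrate 80 uM, 40 min room temperature, stopped and read Ex 365/Em 440 for AC50.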

Assay [2] in a line: AP1 Signaling Pathway (AID 357; active = well fitted curve in either direction with a large enough effect, not every such curve was filed as active;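 note: ME-180 reporter cells stimulated with EGF at its EC50 level; % is set by controls: 0 for no effect and ±100 for the full control effect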). The settings on record: ME-180 AP-1-bla reporter, EGF-induced, beta-lactamase ratio, 5 h; at 7.69 µM (top of the series) unless noted. Summed up:
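Titration-series screen for positive or negative modulators of EC50 EGF-induced signaling in ME-180 cells carrying an AP-1-driven beta-lactamase reporter. After 5 hours at 37 degrees Celsius, CCF4 460nm/530nm emission ratio gave %Activity; AC50 values derived.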

Assay [3] has as its target Cytochrome P450 1A2 (Homo sapiens) (UniProt P05177). The experiment in a line: p450-cyp1a2 (AID 410; calls by dose curve; note: potency is the fitted concentration of half-maximal effect). The settings on record: recombinant CYP1A2, luciferin-ME demethylation, luminescence; series mostly up to 57 µM. Summed up: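 Luminescent readout of luciferin formed from Luciferin-ME by human CYP1A2; data normalized against complete inhibition by 57 uM furafylline. Enzyme 20nM, substrate 100uM at Km, 100mM KPO4 buffer, 60 min reaction at room temperature.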

The nature of assay [4]: NFAT Signaling Pathway (AID 444; active = well fitted curve in either direction with a large enough effect, not every such curve was filed as active;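 note: carbachol stimulus at about its EC50 of 1 µM final; % is set by controls: 0 for no effect and ±100 for the full control effect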). The settings on record: Jurkat NFAT-bla M1, carbachol, beta-lactamase ratio, 5 h; at 7.69 µM (top of the series) unless noted. In a few lines:
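Jurkat cells with NFAT-driven β-lactamase reporter and co-expressed M1 receptor, stimulated with carbachol (final 1 uM, ~EC50), compound titration, 5 h at 37 °C. CCF4 loaded 1 h at RT; 460/530 nm ratio gave %activity and AC50.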

The nature of assay [5]: Stat Signaling Pathway (AID 446; active = well fitted curve in either direction with a large enough effect, not every such curve was filed as active;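 note: ME-180 cervical cancer cells given 40 pM IL-6 alongside compound; SIE-controlled beta-lactamase reporter measured as 460/530 nm FRET emission ratio; % is set by controls: 0 for no effect and ±100 for the full control effect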). The settings on record: ME-180 SIE beta-lactamase reporter, IL-6 stimulated, 5 h; at 7.69 µM (top of the series) unless noted. In a few lines:
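Reporter line: ME-180 cervical carcinoma, SIE-beta-lactamase. Treatment: compound with 40 pM IL-6, 5 hrs, 37 C, in low-serum OPTI-MEM with 10 mM HEPES pH 7.3. Detection: 460/530 nm fluorescence.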

Assay [6] concerns the target Glucocorticoid receptor (Homo sapiens) (UniProt P04150). Nature of the assay: GR-EFC Redistribution (AID 451; calls by dose curve; note: potency is the fitted concentration of half-maximal effect). The settings on record: CHO-K1 GR-EFC translocation, beta-gal luminescence, 2 h. Summed up: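 CHO-K1 cells expressing nuclear EA and GR-ED fragments of b-gal; compounds titrated up to 46 uM final, 2 h at 37 C. GR nuclear translocation read as complemented b-gal luminescence after 1 h RT detection.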

Assay [7] deals with Mitogen-activated protein kinase 10 (Mus musculus) (UniProt Q61831). Nature of the assay: JNK3 AlphaScreen Assay (AID 530; active = well fitted curve in either direction with a large enough effect, not every such curve was filed as active;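 note: kinase came from lysate of stimulated human HepG2 cells; signal reports phosphorylation of biotinylated GST-cJun 1-79 at Ser73 with 10 µM ATP; % is set by controls: 0 for no effect and ±100 for the full control effect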). The conditions noted are these: JNK3 lysate, c-Jun phosphorylation; series mostly up to 57.1 µM. In a few lines: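 Pre-activated (IL-1β/TNFα) JNK3 in HepG2 lysates phosphorylates biotin-GST-cJun(1-79), 10 uM ATP; anti-phospho-cJun(Ser73) AlphaScreen read at room temperature, pH 7.6 Tris buffer. Compounds pre-incubated 15 min as titrations.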
A general note: Alpha assays give light when donor and acceptor beads are brought close together.

Assay [8] concerns the target Cytochrome P450 3A4 (Homo sapiens) (UniProt P08684). The experiment in a line: qHTS Assay for Activators of Cytochrome P450 3A4 (AID 885). Note: nearly all actives have a fitted effect of over 65% in size. The conditions noted are these: recombinant CYP3A4, Luciferin-PPXE luminescence, 60 min; series mostly up to 57.1 µM. Summed up: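 Signal was normalized against complete inhibition by 57 uM ketoconazole. The reaction used 20nM CYP3A4 with 25uM Luciferin-PPXE, 10-min compound preincubation and a 60-min NADPH-supported step at RT.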

In assay [9] the target is Cytochrome P450 2D6 (Homo sapiens) (UniProt P10635). The experiment in a line: qHTS Assay for Inhibitors and Substrates of Cytochrome P450 2D6 (AID 891). Note: potency is the fitted concentration of half-maximal effect; nearly all actives have a fitted effect of over 60% in size. The conditions noted are these: recombinant CYP2D6, luciferin-ME EGE luminescence; series mostly up to 57.1 µM. Summed up:
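Human CYP2D6 (5 nM) with 30 uM Luciferin-ME EGE (at Km) in 100 mM KPO4, compound preincubated 10 min, then NADPH regeneration system for 60 min at room temperature. Luciferin read by luminescence; normalized to 1.43 uM quinidine.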
In general terms: qHTS replaces the single test concentration by a dilution series.

The nature of assay [10]: Confirmation and Secondary Assay for Modulators of Hemoglobin Beta Chain Splicing at IVS2 654 locus (AID 910).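 Note: HeLa cells stably carrying EGFP split by mutant beta-globin IVS2-654 intron; % of control where 0% means no effect.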 The settings on record: HeLa EGFP-654 splicing reporter, GFP fluorescence, 48 h; series mostly up to 38.3 µM. Summed up:
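HeLa cells stably expressing EGFP interrupted by β-globin IVS2-654 intron, seeded overnight in Opti-MEM/2% FCS, then treated 2 days at 37 °C. Restored splicing read as total peak GFP intensity per well by laser scanning cytometry (488 nm excitation, 500–520 nm emission); 500 nM antisense PNA as control.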

A short description of assay [11]: Confirmation and Secondary Assay for Modulators of Hemoglobin Beta Chain Splicing at IVS2 705 locus (AID 930).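 Note: HeLa cells stably expressing the EGFP-705 splicing reporter; GFP fluorescence per well restored by corrected splicing of the IVS2-705 intron in EGFP; % of control where 0% means no effect.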 The settings on record: HeLa EGFP-705 splicing reporter, GFP fluorescence, 48 h; series mostly up to 38.3 µM. Summed up: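 HeLa EGFP-705 reporter; 500 cells/well, o/n 37C 5% CO2; cpd 2 d; 488 ex/500-520 em laser scan; total peak GFP intensity/well. Ref: 500 nM […] antisense PNA.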

Assay [12] can be described thus: qHTS Assay for Lipid Storage Modulators (AID 1519; calls by dose curve). The settings on record: Drosophila S3 cells, BODIPY lipid droplet/cell ratio, laser cytometry, cells loaded with oleic acid; for activity change, negative = inhibition: at 57.5 µM (top of the series). Summed up:
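Cells seeded at 5,000 per well were treated with compounds over a concentration series and loaded with oleic acid (400 uM, as added). Lipid droplet fluorescence (488 nm excitation, 500-530 nm channel) was read by laser-scanning cytometry and normalized to 20 uM Triacsin C.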

In assay [13] the target is Ubiquitin carboxyl-terminal hydrolase 1 (Homo sapiens) (UniProt O94782). The experiment in a line: Inhibitors of USP1/UAF1: Pilot qHTS (AID 504865). Note: nearly all actives have a fitted effect of over 35% in size. Note: potency is the fitted concentration of half-maximal effect. The settings on record: purified USP1/UAF1, Ub-rhodamine cleavage fluorescence; series mostly up to 54.9 µM. Summed up:
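Deubiquitinase activity followed as kinetic rhodamine fluorescence release from 150 nM Ub-Rho. 1 nM USP1/UAF1 with compound, after 15 min room-temperature preincubation, in HEPES pH 7.8 buffer containing TCEP, EDTA, BSA and Tween-20.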

In assay [14] the target is Glucocorticoid receptor (Homo sapiens) (UniProt P04150). The experiment in a line: GR-GFP Redistribution (AID 450;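 active = compounds whose dose series gives a full or clear partial fitted curve of increased nuclear translocation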; note: potency is the fitted concentration of half-maximal effect). The settings on record: U2OS GR-GFP nuclear translocation, laser cytometry, 2 h.
Assay [15] has as its target Cytochrome P450 3A4 (Homo sapiens) (UniProt P08684). Nature of the assay: qHTS Assay for Inhibitors and Substrates of Cytochrome P450 3A4 (AID 884). Note: potency is the fitted concentration of half-maximal effect; nearly all actives have a fitted effect of over 50% in size. The settings on record: recombinant CYP3A4, Luciferin-PPXE luminescence; series mostly up to 57.1 µM. In a few lines: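 20 nM human CYP3A4 with 25 uM Luciferin-PPXE (at KM) in 200 mM KPO4, preincubated 10 min with compound; NADPH regeneration started a 60 min RT reaction. Luciferin detected by luminescence, normalized to 57 uM ketoconazole as full inhibition.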

In assay [16] the target is 3',5'-cyclic-AMP phosphodiesterase 4B (Homo sapiens) (UniProt Q07343). The experiment in a line: qHTS Assay for Inhibitors of PDE-IV (AID 607; active = well fitted activation curve with a large enough effect in the main read-out, with a control signal flat, not every such curve was filed as active; note: % of control where 0% means no effect). The settings on record: HEK293 ACTOne CNG channel cells, membrane potential fluorescence; series mostly up to 22.9 µM. In a few lines:
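Cell-based read-out of cAMP via a modified cyclic nucleotide-gated channel and membrane potential dye (535/590 nm) in HEK293 cells expressing PDE4 endogenously. Compounds tested up to 22.9 uM final; 100 uM RO 20-1724 reference.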

Assay [17] addresses Cytochrome P450 2C19 (Homo sapiens) (UniProt P33261). Nature of the assay: qHTS Assay for Inhibitors and Substrates of Cytochrome P450 2C19 (AID 899). Note: % is set by controls: 0 for no effect and ±100 for the full control effect; nearly all actives have a fitted effect of over 60% in size. The conditions noted are these: recombinant CYP2C19, luciferin-H EGE luminescence; series mostly up to 57.1 µM. Summed up: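 Signal comes from luciferase acting on luciferin released by CYP2C19-mediated hydroxylation of Luciferin-H EGE, 10uM (KM). Assay mix: 5nM enzyme, 50mM KPO4; 60 min at 37C with NADPH regeneration. Data normalized against 57uM ketoconazole.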

A short description of assay [18]: qHTS Assay for Identification of Small Molecule Agonists for Hypoxia Response Element Signaling Pathway (AID 914; active = well fitted activation curve with a large enough effect in the signal ratio, with a control signal flat, not every such curve was filed as active; the % refers to the signal ratio; note: % of control where 0% means no effect). The settings on record: ME-180 (cervical carcinoma) HRE-bla reporter, beta-lactamase ratio, CoCl2, 17 h; activation: stronger effect = higher value. In a few lines:
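Read-out: CCF4 FRET ratio of 460nm to 530nm emission (excitation 405nm) after 2.5 hours at room temperature, taken from HRE-bla ME-180 cells that had been exposed to compound and EC50 CoCl2 for 17 hours.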

Setting [19] is: measured here: cell count channel max response.
Where [20] appears, read: measured here: lipid channel max response.

Sequence of Lysosomal acid glucosylceramidase (Homo sapiens) (P04062 whole entry, looked up): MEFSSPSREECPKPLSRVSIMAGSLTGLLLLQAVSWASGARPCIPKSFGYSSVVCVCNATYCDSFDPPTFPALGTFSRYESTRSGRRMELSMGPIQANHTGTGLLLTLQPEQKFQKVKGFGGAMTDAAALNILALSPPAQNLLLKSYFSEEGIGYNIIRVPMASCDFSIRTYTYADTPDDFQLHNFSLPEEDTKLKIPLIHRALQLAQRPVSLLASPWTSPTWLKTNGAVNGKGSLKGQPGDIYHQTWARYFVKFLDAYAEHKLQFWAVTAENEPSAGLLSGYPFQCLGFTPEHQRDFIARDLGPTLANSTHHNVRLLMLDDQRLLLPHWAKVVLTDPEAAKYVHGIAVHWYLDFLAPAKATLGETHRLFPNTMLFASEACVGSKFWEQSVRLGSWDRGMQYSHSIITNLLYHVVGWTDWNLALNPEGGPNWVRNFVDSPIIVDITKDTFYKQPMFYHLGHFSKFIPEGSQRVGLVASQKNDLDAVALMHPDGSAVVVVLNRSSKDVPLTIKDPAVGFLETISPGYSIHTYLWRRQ
Sequence of Cytochrome P450 1A2 (Homo sapiens) (P05177 whole entry, looked up): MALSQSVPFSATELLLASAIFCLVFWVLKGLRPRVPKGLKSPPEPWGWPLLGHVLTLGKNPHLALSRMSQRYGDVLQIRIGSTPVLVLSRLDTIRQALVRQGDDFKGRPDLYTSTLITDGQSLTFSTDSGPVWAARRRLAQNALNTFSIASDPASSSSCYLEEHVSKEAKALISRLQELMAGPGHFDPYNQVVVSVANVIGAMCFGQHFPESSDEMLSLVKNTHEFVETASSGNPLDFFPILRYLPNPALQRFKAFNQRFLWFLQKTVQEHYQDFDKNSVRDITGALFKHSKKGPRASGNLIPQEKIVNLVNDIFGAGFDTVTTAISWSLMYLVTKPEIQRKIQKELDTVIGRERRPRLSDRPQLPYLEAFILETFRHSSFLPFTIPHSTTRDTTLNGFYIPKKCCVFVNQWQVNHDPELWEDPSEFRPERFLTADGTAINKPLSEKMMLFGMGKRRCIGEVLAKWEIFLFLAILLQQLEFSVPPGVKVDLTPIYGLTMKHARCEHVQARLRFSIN
Sequence of Ubiquitin carboxyl-terminal hydrolase 1 (Homo sapiens) (O94782 whole entry, looked up): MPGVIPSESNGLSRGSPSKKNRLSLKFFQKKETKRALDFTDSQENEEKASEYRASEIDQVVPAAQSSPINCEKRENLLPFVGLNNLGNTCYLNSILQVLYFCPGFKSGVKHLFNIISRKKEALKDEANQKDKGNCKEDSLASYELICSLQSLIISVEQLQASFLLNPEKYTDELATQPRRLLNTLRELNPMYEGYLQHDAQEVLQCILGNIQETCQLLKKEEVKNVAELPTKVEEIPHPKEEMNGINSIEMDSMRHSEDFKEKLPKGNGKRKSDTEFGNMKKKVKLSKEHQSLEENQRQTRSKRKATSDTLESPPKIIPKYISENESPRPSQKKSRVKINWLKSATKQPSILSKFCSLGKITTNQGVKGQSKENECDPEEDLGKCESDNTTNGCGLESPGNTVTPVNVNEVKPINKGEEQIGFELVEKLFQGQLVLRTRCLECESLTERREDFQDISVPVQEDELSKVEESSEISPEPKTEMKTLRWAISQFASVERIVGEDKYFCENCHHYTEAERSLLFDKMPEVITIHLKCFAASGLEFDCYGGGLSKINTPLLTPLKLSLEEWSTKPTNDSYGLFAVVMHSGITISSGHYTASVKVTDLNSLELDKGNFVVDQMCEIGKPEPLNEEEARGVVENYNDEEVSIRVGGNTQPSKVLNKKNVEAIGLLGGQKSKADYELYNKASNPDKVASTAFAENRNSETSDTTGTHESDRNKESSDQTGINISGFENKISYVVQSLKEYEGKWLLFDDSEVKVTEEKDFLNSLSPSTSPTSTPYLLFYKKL
Sequence of Glucocorticoid receptor (Homo sapiens) (P04150 whole entry, looked up, the tested form may be a part): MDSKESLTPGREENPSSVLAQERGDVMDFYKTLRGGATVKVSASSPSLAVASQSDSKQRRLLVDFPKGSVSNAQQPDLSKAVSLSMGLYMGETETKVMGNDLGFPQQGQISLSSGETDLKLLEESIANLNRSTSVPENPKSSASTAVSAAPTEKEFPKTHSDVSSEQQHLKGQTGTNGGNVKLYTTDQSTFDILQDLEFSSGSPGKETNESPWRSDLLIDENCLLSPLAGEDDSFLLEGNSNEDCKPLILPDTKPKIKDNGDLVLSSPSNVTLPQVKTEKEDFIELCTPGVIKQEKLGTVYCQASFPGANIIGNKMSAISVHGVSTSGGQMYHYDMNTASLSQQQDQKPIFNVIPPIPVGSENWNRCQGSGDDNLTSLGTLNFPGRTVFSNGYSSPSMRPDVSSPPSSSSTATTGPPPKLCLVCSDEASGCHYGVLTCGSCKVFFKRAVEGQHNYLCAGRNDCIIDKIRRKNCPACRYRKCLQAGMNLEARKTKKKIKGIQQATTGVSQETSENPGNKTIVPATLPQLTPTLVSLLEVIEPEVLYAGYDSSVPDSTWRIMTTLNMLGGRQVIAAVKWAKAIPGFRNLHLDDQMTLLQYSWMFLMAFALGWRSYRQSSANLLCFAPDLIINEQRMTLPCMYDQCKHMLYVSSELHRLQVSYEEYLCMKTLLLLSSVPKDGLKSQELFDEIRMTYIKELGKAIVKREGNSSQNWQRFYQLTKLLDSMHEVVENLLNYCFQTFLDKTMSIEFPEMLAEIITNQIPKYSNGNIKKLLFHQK
Sequence of Cytochrome P450 3A4 (Homo sapiens) (P08684 whole entry, looked up): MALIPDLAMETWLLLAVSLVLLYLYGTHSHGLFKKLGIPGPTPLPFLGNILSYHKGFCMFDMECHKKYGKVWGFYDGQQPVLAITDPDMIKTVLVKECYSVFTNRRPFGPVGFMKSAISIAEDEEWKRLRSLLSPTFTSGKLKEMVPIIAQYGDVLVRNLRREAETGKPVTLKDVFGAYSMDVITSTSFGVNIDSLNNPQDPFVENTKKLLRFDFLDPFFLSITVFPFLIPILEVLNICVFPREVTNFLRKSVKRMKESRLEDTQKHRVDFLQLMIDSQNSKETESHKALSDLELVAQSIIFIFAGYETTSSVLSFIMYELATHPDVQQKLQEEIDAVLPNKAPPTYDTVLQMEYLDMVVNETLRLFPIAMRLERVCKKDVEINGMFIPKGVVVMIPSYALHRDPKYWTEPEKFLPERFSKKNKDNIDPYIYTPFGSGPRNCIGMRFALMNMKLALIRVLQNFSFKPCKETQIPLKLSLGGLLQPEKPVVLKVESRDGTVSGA
Sequence of 3',5'-cyclic-AMP phosphodiesterase 4B (Homo sapiens) (Q07343 whole entry, looked up): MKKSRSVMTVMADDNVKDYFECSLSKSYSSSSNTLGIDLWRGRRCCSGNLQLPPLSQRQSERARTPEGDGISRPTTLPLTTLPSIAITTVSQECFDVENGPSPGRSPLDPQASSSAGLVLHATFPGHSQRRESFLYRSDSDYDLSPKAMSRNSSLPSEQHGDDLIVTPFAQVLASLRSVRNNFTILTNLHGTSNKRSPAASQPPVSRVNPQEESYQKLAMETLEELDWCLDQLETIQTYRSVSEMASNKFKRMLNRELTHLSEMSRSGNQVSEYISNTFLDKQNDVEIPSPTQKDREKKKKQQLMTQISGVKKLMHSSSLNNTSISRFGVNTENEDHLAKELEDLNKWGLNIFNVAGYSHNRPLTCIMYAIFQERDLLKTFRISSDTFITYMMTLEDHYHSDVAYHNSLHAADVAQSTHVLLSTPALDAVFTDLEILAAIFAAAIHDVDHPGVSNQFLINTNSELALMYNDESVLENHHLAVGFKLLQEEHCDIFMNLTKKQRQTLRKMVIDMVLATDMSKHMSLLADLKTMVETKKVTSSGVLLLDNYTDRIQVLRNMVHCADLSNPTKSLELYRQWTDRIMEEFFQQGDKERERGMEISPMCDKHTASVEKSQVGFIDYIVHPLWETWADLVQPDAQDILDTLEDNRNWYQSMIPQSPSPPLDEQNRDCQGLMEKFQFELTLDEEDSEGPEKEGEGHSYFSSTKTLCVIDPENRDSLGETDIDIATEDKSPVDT
Sequence of Cytochrome P450 2C19 (Homo sapiens) (P33261 whole entry, looked up): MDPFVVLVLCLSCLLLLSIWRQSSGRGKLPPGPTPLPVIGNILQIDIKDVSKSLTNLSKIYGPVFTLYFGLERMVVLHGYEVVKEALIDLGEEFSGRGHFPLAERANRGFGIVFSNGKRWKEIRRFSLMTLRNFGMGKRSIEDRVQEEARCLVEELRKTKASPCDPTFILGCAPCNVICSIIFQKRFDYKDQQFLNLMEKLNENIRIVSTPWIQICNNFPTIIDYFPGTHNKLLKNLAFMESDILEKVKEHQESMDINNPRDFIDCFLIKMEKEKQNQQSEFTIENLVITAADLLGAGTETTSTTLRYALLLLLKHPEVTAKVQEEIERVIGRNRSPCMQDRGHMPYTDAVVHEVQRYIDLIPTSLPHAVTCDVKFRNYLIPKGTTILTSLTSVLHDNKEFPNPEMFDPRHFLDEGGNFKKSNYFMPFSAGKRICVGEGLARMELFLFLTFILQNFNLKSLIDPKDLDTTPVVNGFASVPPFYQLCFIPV
Sequence of Cytochrome P450 2D6 (Homo sapiens) (P10635 whole entry, looked up): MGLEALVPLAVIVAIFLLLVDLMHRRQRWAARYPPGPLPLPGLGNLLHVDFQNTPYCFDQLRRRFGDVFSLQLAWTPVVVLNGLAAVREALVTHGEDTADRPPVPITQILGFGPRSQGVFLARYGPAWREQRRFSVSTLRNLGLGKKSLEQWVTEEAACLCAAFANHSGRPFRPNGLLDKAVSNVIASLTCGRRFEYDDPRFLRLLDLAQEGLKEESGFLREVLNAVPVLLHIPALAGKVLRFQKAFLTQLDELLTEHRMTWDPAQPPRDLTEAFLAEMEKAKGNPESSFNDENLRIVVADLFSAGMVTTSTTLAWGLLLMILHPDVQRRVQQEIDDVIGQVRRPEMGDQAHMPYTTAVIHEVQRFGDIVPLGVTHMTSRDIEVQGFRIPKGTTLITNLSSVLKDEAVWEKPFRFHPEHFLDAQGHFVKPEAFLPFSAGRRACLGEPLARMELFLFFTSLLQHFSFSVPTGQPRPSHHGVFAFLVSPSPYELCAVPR

On to `Cc1cccc(CNc2ccnc(-c3ccccc3CN(C)C)n2)c1`, for which the Potency in assay [1] is 11.5 µM (inactive); in assay [3], 3.16 µM (active); in assay [6], > 46 µM (inactive); in assay [9], 2.51 µM (active). Besides, the figures for the activity change, negative = inhibition in [2], in assay [4] and in [12] were -18% (inactive), -18.8% (inactive) and 3.61% (inactive), respectively. Moreover, in [5], the activity, negative = inhibition was -5.22% (inactive). Moreover, the Potency entry in [7], in assay [8], in assay [10] and in assay [13] was “inactive” each time. Further, the outcome in assay [11] was inactive. Also, the max response is -8.06% in assay [12] (setting [19]) and -5.18% in assay [12] (setting [20]).

In the case of `Cc1cccc(CNc2cc(-c3ccc(C(=O)N(C)C)cc3)ncn2)c1`, the Potency in [1] was > 11.4 µM (inactive); in [3] it was 15.8 µM (active); in assay [14] it was > 46 µM (inactive); in assay [6] it was > 46 µM (inactive); in assay [15], 3.16 µM (active). The activity change, negative = inhibition in assay [2] was -7.22% (inactive); in [4], 13.4% (inactive); in [12], 0.763% (inactive). Also, the activity, negative = inhibition in assay [5] is -2.64% (inactive). Also, the Potency result in assay [7], in assay [8], in assay [10] and in assay [13] was “inactive” in each case. In assay [11], the outcome was inactive. The values for the max response in assay [12] (setting [19]) and in assay [12] (setting [20]) were 0.996% and 1.9%, respectively.

For `CN(C)C(=O)c1ccc(-c2nc(N(C)C)c3ccccc3n2)cc1`, the Potency in assay [1] is > 11.4 µM (inactive); in [3], 10 µM (active); in assay [14] it was > 46 µM (inactive); in [6], > 46 µM (inactive). For the same compound, the activity change, negative = inhibition was -11.7% (inactive) in [2], 16.5% (inactive) in assay [4] and 8.51% (inactive) in assay [12]. The activity, negative = inhibition in [5] is 2.64% (inactive). Moreover, the Potency result in assay [7], in [16], in assay [8], in assay [17], in assay [10] and in assay [13] was “inactive” in each case. The outcome in assay [11] was inactive. Also, the max response was found to be 8.15% in [12] (setting [19]) and 13.9% in [12] (setting [20]).

For the compound `COc1ccccc1CNc1ccnc(-c2ccccc2C(F)(F)F)n1`, the Potency was > 11.4 µM (inactive) in [1]; 10 µM (active) in assay [3]; > 46 µM (inactive) in assay [14]; > 46 µM (inactive) in [6]; 20 µM (active) in [13]. Further, the activity change, negative = inhibition was -18.3% (inactive) in assay [2], -19.1% (inactive) in assay [4] and 5.29% (inactive) in [12]. The activity, negative = inhibition in assay [5] was 4.24% (inactive). The Potency result in assay [7], in assay [16], in assay [8] and in [10] was “inactive” in each case. Besides, the activation in [18] was -5.47% (inactive). In [11], the compound was classed as inactive. Moreover, the max response in assay [12] (setting [19]) was -3.33%; in [12] (setting [20]) it was 2.88%.

On to `COc1ccccc1-c1nc(NCc2cnc(C)cn2)c2ccccc2n1`, for which the Potency in [1] is > 11.4 µM (inactive); in [3], 5.01 µM (active); in assay [14] it was > 46 µM (inactive); in assay [6], > 46 µM (inactive). Further, the activity change, negative = inhibition in assay [2] is 4.95% (inactive); in assay [4], 2.11% (inactive); in assay [12], 7.28% (inactive). Further, in assay [5], the activity, negative = inhibition was -5.06% (inactive). Moreover, the Potency entry in [7], in [16], in [8] and in [10] was “inactive” throughout. For the same compound, the call in assay [11] was inactive. In addition, the max response in assay [12] (setting [19]) was 6.96%; in assay [12] (setting [20]), 14.2%.

The record behind these values is PubChem BioAssay (NCATS).
